# Reference: PubChem BioAssay (Tox21)
# Inconclusive results are not listed. Values without a mark were called inactive. The source made the active and inactive calls. Calls follow the shape of the dose curve; as a rule, active = well fitted cell-killing curve with a large enough effect in the repeat runs; inconclusive = weak or mixed curves, or effect the other way; inactive = flat fitted curve, though single readings scatter.
# Test: cAMP Responsive Elements (CRE) small molecule antagonists, cell-based qHTS assay: qHTS cell viability counter screen (AID 2060913); also: nearly all actives have a fitted effect of over 40% in size
# Conditions: CRE-bla HEK293T viability, CellTiter-Glo luminescence, 5 h; series mostly up to 92.4 µM; viability change, negative = cytotoxic: at the top concentration
# Text: U.S. Tox21 Program National Center for Advancing Translational Sciences [NCATS] Division of Preclinical Innovation [DPI] U.S. Environmental Protection Agency [EPA] National Institutes of Environmental Health Sciences [NIEHS] National Toxicology Program [NTP] U.S. Food and Drug Administration [FDA] Tox21 Assay Overview: CREB (cyclic-AMP Responsive Element Binding Protein) is a cellular transcription factor. It binds to certain DNA sequences called cAMP Responsive Elements (CRE) and regulates the transcription of the genes. […] This cell line can be used to find agonists/antagonists of the cyclic AMP signaling pathway. The activation of the report gene under culture conditions can be detected by fluorescence intensity. This cell line has been used to screen the Tox21 10K compound library to identify agonists that induce oxidative stress. The cytotoxicity of the Tox21 compound library against the CRE-bla cell line was tested in parallel by measuring the cell viability using CellTiter-Glo assay (Promega, Madison, WI) in the same wells.
# Tox21 Assay Protocol Summary: CRE-bla Hek 293T cells were suspended in assay medium (DMEM containing 10% dialyzed FBS, 0.1 mM NEAA, 1 mM sodium pyruvate and 25 mM HEPES) and dispensed at 2,000 cells/4 uL /well into 1536-well black wall/clear bottom plates using a Multidrop Combi (ThermoFisher Scientific, Waltham, MA) dispenser. After the assay plates were incubated at 37 C/5% CO2 for 18 hrs, 23 nL of compounds dissolved in DMSO, positive controls or DMSO only was transferred to the assay plate by a pintool workstation (Kalypsys, San Diego, CA), followed by addition of 1 uL of 1.25uM NKH477 (0.25 uM as final concentration) in assay medium using a Flying Reagent Dispenser (Aurora Discovery, San Diego, CA). The plates were incubated at 37 C and 5% CO2 for 3 hrs. Then 1 uL of LiveBLAzer B/G FRET substrate (Invitrogen, Carlsbad, CA) was added to each well using Bioraptr Flying Reagent Dispenser (FRD, Aurora Discovery, San Diego, CA). The plates were incubated at room temperature for 2 h, then fluorescence intensities were measured using an Envision plate reader (PerkinElmer, Shelton, CT) at Excitation 405nm, Emission 460nm and 530nm. The % activity was determined from the ratio of 460nm/530nm. For cell viability readout that measures cytotoxicity, 4 uL /well of CellTiter-Glo reagent was added into the assay plates using Bioraptr FRD. After 30 min incubation at room temperature, the luminescence intensity in the assay plates was measured using a ViewLux (PerkinElmer, Shelton, CT) plate reader.
# % is scaled to controls: 0 for no effect and ±100 for the full control effect.
SMILES,"viability change, negative = cytotoxic",Potency
CCCCCCCCS(=O)(=O)O,2.91%,
O=C1OC(=O)c2ccc3c4c(ccc1c24)C(=O)OC3=O,-14.8%,
Cc1ccc(NC=O)c(C)c1,0.598%,
C1=C\CC/C=C\CC/C=C\CC/1,-3.69%,
COc1ccccc1/C=C/C=O,,inactive
CCCCCCCC/C=C\CCCCCCCC(=O)OC(CO)CO,16.7%,
OCCNCCO,,inactive
N#C/C(=C1/SC[C@@H](c2ccc(Cl)cc2Cl)S1)n1ccnc1,-13% [at 42.5 µM],
CC1CC(C)C(=O)C1=O (stereo not given),-0.555%,
O=C(O)CO,3.56%,
Oc1cccc(-c2c3nc(c(-c4cccc(O)c4)c4ccc([nH]4)c(-c4cccc(O)c4)c4nc(c(-c5cccc(O)c5)c5ccc2[nH]5)CC4)C=C3)c1,10.1% [at 42.5 µM],
CN(C)CCOC(=O)COc1ccc(Cl)cc1,,inactive
C#C[C@]1(O)CC[C@H]2[C@@H]3CCC4=CC(=O)CC[C@@H]4[C@H]3CC[C@@]21CC,,inactive
COC1=C(OC)C(=O)C(CCCCCCCCCCO)=C(C)C1=O,-10.7% [at 42.5 µM],
Nc1cc(C(=O)O)ccc1Cl,1.51%,
CC(C)(c1ccc(Oc2ccc(N)cc2)cc1)c1ccc(Oc2ccc(N)cc2)cc1,-6.91%,
CCCC[P+](CCCC)(CCCC)CCCC,,inactive
Cc1cccc(NC(=S)N(C)C)c1,-1.36%,
C=C(C)C(=O)OCCOCCOC(=O)C(=C)C,1.7%,
NC1CCN(c2nc3c(cc2F)c(=O)c(C(=O)O)cn3-c2ccc(F)cc2F)C1 (stereo not given),0.587% [at 42.5 µM],

SMILES,"viability change, negative = cytotoxic",Potency
CC1(C)O[C@@H]2C[C@H]3[C@@H]4CCC5=CC(=O)C=C[C@]5(C)[C@H]4[C@@H](O)C[C@]3(C)[C@]2(C(=O)CO)O1,-1.4% [at 42.5 µM],
CC(C)CCCCCCc1ccc(OCCOCCO)cc1,11.5%,
O=Cc1c2ccccc2c(Cl)c2ccccc12,14.7% [at 42.5 µM],
CCOc1ccc2nc(N)sc2c1,1.29%,
O=[Si]=O,0.951%,
CNC(=O)c1cnn(-c2nc(N)c3ncn([C@@H]4O[C@H](CO)[C@@H](O)[C@H]4O)c3n2)c1,0.507% [at 42.5 µM],
NCCCC(N)(C(=O)O)C(F)F (stereo not given),4.3% [at 42.5 µM],
CC(C)(CCC(=O)O)C(=O)O,5.85%,
CN(CC1(C)CCCO1)S(=O)(=O)c1ccc(Cl)c(S(N)(=O)=O)c1 (stereo not given),-1.01% [at 42.5 µM],
CC(=C(CCOC(=O)C(C)C)SSC(CCOC(=O)C(C)C)=C(C)N(C=O)Cc1cnc(C)nc1N)N(C=O)Cc1cnc(C)nc1N,8.38% [at 42.5 µM],
C=C(C)C(=O)OCCO,-2.22%,
C=CCOc1nc(OCC=C)nc(OCC=C)n1,0.127%,
CC(C)CC(=O)CC(C)CC(C)C (stereo not given),,inactive
O=C1CCCN1C1CCCCC1,-2.72%,
C1CCC2=NCCCN2CC1,7.19%,
COCN(COC)c1nc(N(COC)COC)nc(N(COC)COC)n1,,inactive
c1ccc2c(c1)ccc1cc3c(ccc4ccccc43)cc12,,inactive
Cc1ccccc1N1C(=O)c2cc(S(N)(=O)=O)c(Cl)cc2NC1C (stereo not given),6.36% [at 42.5 µM],
O=C(c1ccccc1)c1ccccc1O,,inactive
C[C@]12C=CC(=O)C=C1CC[C@@H]1[C@@H]2[C@@H](O)C[C@@]2(C)[C@H]1CC[C@]2(O)C(=O)CO,,inactive
